Among the data in article PMC5700166 are binding signal values, retold here.

Changes are numbered by the printed parent chain.

Experiment in all cases: protein-binding microarray (PBM); PBM: ~300 nM protein, 6 mM HEPES pH 7.8, 80 mM KCl, 0.5 mM EDTA, 0.5 mM EGTA, 6% glycerol, 35 ng/ul poly-dIdC, 1% milk, 1 h, room temperature; Ap Aiptasia and Nv Nematostella (sea anemones) / Co Capsaspora / Aq Amphimedon (sponge) / Dm Drosophila / Hu human; RHD is the Rel homology domain; high values mean tight binding
Conditions in all cases: dsDNA, one strand shown

In test [1] the target is T1, GST-Ap-NF-kB RHD (Exaiptasia pallida (Aiptasia), UniProt A0A913YAJ5 2-422).
T1 sequence: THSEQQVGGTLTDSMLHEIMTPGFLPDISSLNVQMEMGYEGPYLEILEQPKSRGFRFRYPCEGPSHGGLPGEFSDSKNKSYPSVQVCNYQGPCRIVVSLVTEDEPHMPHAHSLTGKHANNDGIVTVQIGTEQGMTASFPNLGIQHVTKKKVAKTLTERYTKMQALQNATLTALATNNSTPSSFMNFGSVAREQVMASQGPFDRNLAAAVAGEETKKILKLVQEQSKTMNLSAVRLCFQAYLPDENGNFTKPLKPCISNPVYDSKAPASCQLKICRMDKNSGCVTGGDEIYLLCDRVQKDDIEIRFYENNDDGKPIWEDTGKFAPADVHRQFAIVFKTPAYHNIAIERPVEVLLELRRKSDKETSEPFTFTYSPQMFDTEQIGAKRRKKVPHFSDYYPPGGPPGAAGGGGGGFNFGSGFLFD

In test [2] the target is T2, GST-Nv-NF-kB (Cys allele) (Nematostella vectensis, UniProt E5G601 2-411).
T2 sequence: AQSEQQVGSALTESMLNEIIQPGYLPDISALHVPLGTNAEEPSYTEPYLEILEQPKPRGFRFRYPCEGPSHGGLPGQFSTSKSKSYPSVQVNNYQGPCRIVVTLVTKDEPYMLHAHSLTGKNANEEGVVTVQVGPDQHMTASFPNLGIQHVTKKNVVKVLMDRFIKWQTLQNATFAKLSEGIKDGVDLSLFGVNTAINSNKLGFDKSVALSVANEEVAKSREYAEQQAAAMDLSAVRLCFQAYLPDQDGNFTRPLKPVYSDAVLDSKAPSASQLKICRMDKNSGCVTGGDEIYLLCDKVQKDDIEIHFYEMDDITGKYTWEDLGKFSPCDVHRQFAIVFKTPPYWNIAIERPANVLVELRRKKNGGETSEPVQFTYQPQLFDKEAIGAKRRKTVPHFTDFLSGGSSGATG

Test [3] has as its target T3, GST-Nv-NF-kB (Ser allele) (Nematostella vectensis, UniProt A7UNT2 2-411).
T3 sequence: T2 sequence with Q21R, C66S, S207N, E215Q, V217A, E225K, A268E, D399E

In test [4] the target is T4, GST-Co-NF-kB (Capsaspora owczarzaki, UniProt F1ARL5 200-546).
T4 sequence: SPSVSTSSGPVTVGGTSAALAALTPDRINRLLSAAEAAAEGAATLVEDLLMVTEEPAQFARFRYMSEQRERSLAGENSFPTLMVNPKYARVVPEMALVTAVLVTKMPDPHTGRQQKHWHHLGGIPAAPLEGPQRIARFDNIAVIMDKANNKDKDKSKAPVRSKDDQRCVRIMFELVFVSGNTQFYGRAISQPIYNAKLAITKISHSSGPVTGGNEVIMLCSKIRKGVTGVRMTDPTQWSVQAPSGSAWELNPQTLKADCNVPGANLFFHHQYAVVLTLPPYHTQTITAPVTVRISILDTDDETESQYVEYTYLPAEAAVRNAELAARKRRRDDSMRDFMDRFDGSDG

Test [5] addresses T5, GST-Dm-Relish (Drosophila melanogaster, UniProt Q94527 99-473).
T5 sequence: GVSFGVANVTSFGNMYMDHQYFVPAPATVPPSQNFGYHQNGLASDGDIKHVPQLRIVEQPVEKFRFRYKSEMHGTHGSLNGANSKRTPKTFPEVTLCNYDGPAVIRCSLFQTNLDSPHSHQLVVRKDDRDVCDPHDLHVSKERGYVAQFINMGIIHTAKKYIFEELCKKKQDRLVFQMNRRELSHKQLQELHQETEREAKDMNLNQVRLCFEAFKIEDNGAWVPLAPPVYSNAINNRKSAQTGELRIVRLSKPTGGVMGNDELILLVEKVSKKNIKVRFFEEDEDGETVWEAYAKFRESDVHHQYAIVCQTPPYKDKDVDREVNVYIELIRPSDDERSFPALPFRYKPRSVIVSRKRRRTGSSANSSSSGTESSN

Test [6] concerns the target T6, GST-Aq-NF-kB (Amphimedon queenslandica, UniProt A9Y5G7 2-389).
T6 sequence: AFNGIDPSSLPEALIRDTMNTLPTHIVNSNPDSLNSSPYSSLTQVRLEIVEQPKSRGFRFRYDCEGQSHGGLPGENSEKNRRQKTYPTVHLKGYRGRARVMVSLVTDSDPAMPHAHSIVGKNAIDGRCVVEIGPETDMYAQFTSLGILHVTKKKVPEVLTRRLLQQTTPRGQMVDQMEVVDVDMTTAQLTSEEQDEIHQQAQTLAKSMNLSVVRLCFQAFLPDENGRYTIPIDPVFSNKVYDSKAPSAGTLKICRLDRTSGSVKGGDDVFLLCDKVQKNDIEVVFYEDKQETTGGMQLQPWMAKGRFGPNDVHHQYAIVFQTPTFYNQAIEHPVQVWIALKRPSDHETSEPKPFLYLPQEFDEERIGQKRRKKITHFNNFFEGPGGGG

Test [7] has as its target GST-Hu-p50 (Homo sapiens, UniProt P19838 7-356).

GST-Hu-p50, sequence (P19838 7-356): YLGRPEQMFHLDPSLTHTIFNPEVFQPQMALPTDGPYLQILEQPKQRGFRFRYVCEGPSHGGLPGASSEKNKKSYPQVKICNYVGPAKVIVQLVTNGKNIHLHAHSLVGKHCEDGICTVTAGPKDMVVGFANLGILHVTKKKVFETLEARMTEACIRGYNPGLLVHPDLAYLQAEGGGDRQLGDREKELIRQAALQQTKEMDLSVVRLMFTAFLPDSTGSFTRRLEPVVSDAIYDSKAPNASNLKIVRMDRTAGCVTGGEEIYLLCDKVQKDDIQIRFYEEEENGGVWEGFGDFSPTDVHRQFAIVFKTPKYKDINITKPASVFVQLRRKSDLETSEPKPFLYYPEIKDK

“CCGATTAACATCAAATATCCCCATGATGTTAATCGGGTCTTGATTCGCTTGACGCTGCTG”: the binding signal in test [1] is 6.82 z-score; in test [2], 6.83 z-score; in test [3], 7.36 z-score; in test [4] it was 4.59 z-score; in test [5], 4.81 z-score; in test [6], 4.67 z-score. Besides, the binding signal in test [7] was 5.18 z-score.
Regarding “CCGATTAACATCAAAACTCCCCATGATGTTAATCGGGTCTTGATTCGCTTGACGCTGCTG”, the binding signal in test [1] was 7.13 z-score; in test [2], 6.03 z-score; in test [3] it was 6.69 z-score; in test [4], 5.85 z-score; in test [5], 5.96 z-score; in test [6] it was 5.83 z-score. This sequence also had a binding signal in test [7] of 5.36 z-score.
For “CCGATTAACATCAAAAATACCCATGATGTTAATCGGGTCTTGATTCGCTTGACGCTGCTG”, the binding signal in test [1] was 4.63 z-score; in test [2], 6.47 z-score; in test [3], 6.31 z-score; in test [4], 2.49 z-score; in test [5], 5.48 z-score; in test [6] it was 5.67 z-score. The binding signal in test [7] stood at 5.58 z-score.
As to “CCGATTAACATCACAAAATCCCCTGATGTTAATCGGGTCTTGATTCGCTTGACGCTGCTG”, the binding signal in test [1] is 9.85 z-score; in test [2], 10.8 z-score; in test [3] it was 12.8 z-score; in test [4], 5.11 z-score; in test [5], 9.67 z-score; in test [6] it was 8 z-score. For the same sequence, in test [7], the binding signal came out at 8.07 z-score.
Consider “CCGATTAACATCACGAATTTCCCTGATGTTAATCGGGTCTTGATTCGCTTGACGCTGCTG”, for which the binding signal came out at 4.28 z-score in test [1]; 5.72 z-score in test [2]; 6.67 z-score in test [3]; 4.33 z-score in test [4]; 2.13 z-score in test [5]; 5.22 z-score in test [6]. For the same sequence, the binding signal in test [7] worked out at 4.46 z-score.
As for “CCGATTAACATCAGGACATCCCCTGATGTTAATCGGGTCTTGATTCGCTTGACGCTGCTG”, the binding signal in test [1] came to 6.25 z-score; in test [2], 7.54 z-score; in test [3], 5.99 z-score; in test [4], 1.88 z-score; in test [5], 8.74 z-score; in test [6], 7.75 z-score. Moreover, the binding signal in test [7] came to 5.89 z-score.
For “CCGATTAACATCAGGGGGTATAATGATGTTAATCGGGTCTTGATTCGCTTGACGCTGCTG”, the binding signal came out at 5.4 z-score in test [1]; 3.26 z-score in test [2]; 4.36 z-score in test [3]; 5.2 z-score in test [4]; 3.02 z-score in test [5]; 3.48 z-score in test [6]. In test [7], the binding signal came out at 4.16 z-score.
Consider “CCGATTAACATCAGAGTTCCCCCTGATGTTAATCGGGTCTTGATTCGCTTGACGCTGCTG”, for which the binding signal is 7.64 z-score in test [1]; 7.87 z-score in test [2]; 8.12 z-score in test [3]; 8.96 z-score in test [4]; 7 z-score in test [5]; 6.05 z-score in test [6]. In test [7], this sequence gave a binding signal of 6.39 z-score.
As for “CCGATTAACATCAAGAAACCCCCTGATGTTAATCGGGTCTTGATTCGCTTGACGCTGCTG”, the binding signal in test [1] amounted to 9.53 z-score; in test [2] it was 8.55 z-score; in test [3] it was 9.47 z-score; in test [4], 3.31 z-score; in test [5], 10 z-score; in test [6], 7.67 z-score. Moreover, the binding signal in test [7] is 7.53 z-score.
Turning to “CCGATTAACATCAGGGGAAGTCATGATGTTAATCGGGTCTTGATTCGCTTGACGCTGCTG”, the binding signal in test [1] turned out to be 5.98 z-score; in test [2], 7.2 z-score; in test [3], 7.6 z-score; in test [4], 4.69 z-score; in test [5], 6.43 z-score; in test [6] it was 6.01 z-score. In addition, in test [7], the binding signal worked out at 5.27 z-score.
Regarding “CCGATTAACATCACAGATTCCCCTGATGTTAATCGGGTCTTGATTCGCTTGACGCTGCTG”, the binding signal in test [1] amounted to 7.65 z-score; in test [2], 9.02 z-score; in test [3], 10.7 z-score; in test [4], 7.14 z-score; in test [5] it was 6.17 z-score; in test [6], 5.96 z-score. This sequence also showed a binding signal in test [7] of 6.28 z-score.
With “CCGATTAACATCAGGGGAATCAATGATGTTAATCGGGTCTTGATTCGCTTGACGCTGCTG”, the binding signal in test [1] was 5.46 z-score; in test [2], 6.47 z-score; in test [3], 8.04 z-score; in test [4] it was 5.78 z-score; in test [5] it was 5.48 z-score; in test [6] it was 4.26 z-score. In test [7], the binding signal came to 4.98 z-score.
